Inconclusive results are not listed. Calls of active or inactive are those of the source. Calls follow the shape of the dose curve; as a rule, active = well fitted cell-killing curve with a large enough effect; inconclusive = small, poorly fitted or top-dose-only effect; inactive = flat fitted curve, though single readings scatter.
Potency is read from the fitted curve at half-maximal effect.

The test in a line: Identifying Small Molecule Inhibitors of Pancreatic Cancer Stem Cells (SN12C, Adherent) (AID 1259358).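 Also: cell survival measured after 48 h of compound exposure.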 To be noted: viability/growth inhibition; series mostly up to 46.1 µM. From the text: Progenitor-like cancer cells, often referred to as cancer stem cells (CSC), are believed to be the drivers of therapeutic resistance and rapid recurrence. CSCs are postulated to reside in specific niches characterized by low oxygen tension, limited nutrient supply, and high redox load. Selectively targeting CSC, alone or in combination with cytotoxic agents, as a means to produce durable remissions is an appealing concept. Modeling these cells in in vitro setting is an important step in finding new therapies and/or targets. Multiple reports highlight that forcing cells in culture into 3-dimensionaly architectures (spheroids) re-establishes key progenitor-like transcriptional signatures. Pancreatic cancer is among the diseases with the most dismal outlook which is driven, largely, by recurance following front-line therapies. […] In hopes of deriving new insight into the targeting of these pancreatic CSCs we examined three established pancreatic cancer cell lines in cytotoxicity assays versus a collection of approved and investigational drugs. Importantly, we screened these lines as traditional monolayer (2D) and spheroid (3D) formats to gain an appreciation of agents with differential activity.
Multicellular tumor spheroids from Panc1, MiaPaCa-2, and the primary low-passage tissue culture line SB.06 were seeded in stem cell media (SCM) in nonadherent 6-well plates coated with hydrogel (Corning Life Sciences, Chelmsford, Mass) and pancreatic spheres generated for 14 days before screening. Cells were seeded into 1536-well solid-bottom white tissue culture treated Greiner Bio One Plates (789173-F) using a MultiDrop Combi (Thermofisher Scientific) dispenser and a small sterile cassette. One column was media alone to be used as a :"no cells" control. The plates were then covered with sterilized stainless steel gasketed lids from Kalypsys. After allowing cells to attach for 4 hours, 23 nL of test compound or control (negative control DMSO and positive control 9.2 uM Bortezomib-final) were added from a 1536-well polypropylene compound source plate to each well using a 1536 head pin tool from Kalypsys. Cells were then incubated for 48 hours at 37C, 95% relative humidity and 5% CO2. After 48 hours, plates were removed from the incubator and 3 uL of CellTiter-Glo (Promega) was added using an Aurora Flying Reagent Dispenser Bioraptor. Plates were incubated at room temperature for 10 minutes prior to reading the luminescence on the Viewlux (PerkinElmer). The relative luciferase units are used to calculate the percent activity using the activity of DMSO in the cells and no cells columns for normalization of no inhibition and full inhibition respectively.
For the compound `O=C(O)c1ccc2cc(-c3ccc(O)c(C45CC6CC(CC(C6)C4)C5)c3)ccc2c1`, the Potency is 2.64 µM (active).

As for `Cc1cc(Nc2cc(N3CCN(C)CC3)nc(Sc3ccc(NC(=O)C4CC4)cc3)n2)n[nH]1`, the Potency was 20.9 µM (active). The result for `CC(C)(C)OC(=O)Nc1ccc(-c2cc(C(=O)NCCCCCCC(=O)NO)no2)cc1` reads 26.4 µM (active); that for `CC(C)c1ccccc1Cc1cc(C(=O)Nc2ccc(S(=O)(=O)c3ccccc3C(C)(C)C)cc2)c(O)c(O)c1O`, “inactive”; that for `Nc1nc(-c2nn(Cc3ccccc3F)c3ncccc23)nc(N)c1N1CCOCC1`, “inactive”. With `COCCn1c2c([n+](Cc3cnccn3)c1C)C(=O)c1ccccc1C2=O`, the Potency was 0.0264 µM (active). Consider `Cc1cn2c(-c3cn[nH]c3)cnc2c(Nc2ccc(C(=O)N3CCNCC3)cc2F)n1`, for which the Potency is 20.9 µM (active). On to `COc1ccc(CC2SC(=O)NC2=O)cc1C(=O)NCc1ccc(C(F)(F)F)cc1` (stereo not given), for which the Potency result is “inactive”. Consider `C#Cc1cccc(Nc2ncnc3cc(OC)c(OCCCCCCC(=O)NO)cc23)c1`, for which the Potency was 14.8 µM (active). On to `Cc1ccc(S(=O)(=O)Nc2cc(Cl)ccc2C(=O)Nc2nc(-c3ccccc3)cs2)cc1`, for which the Potency is 2.64 µM (active). For `O=C(C=Cc1c(C(=O)O)[nH]c2cc(Cl)cc(Cl)c12)Nc1ccccc1`, the Potency result is “inactive”.

For `CC=C1NC(=O)[C@H]2CSSCCC=C[C@H](CC(=O)N[C@H](C(C)C)C(=O)N2)OC(=O)[C@H](C(C)C)NC1=O`, the Potency was 0.0053 µM (active). For `Nc1ccc(C(=O)c2cc3c(ccc4ccccc43)[nH]2)cc1`, the Potency result is “inactive”. Consider `CC(=O)OCCN1C(=O)c2c(C)nc3ccc(S(=O)(=O)N4CCOCC4)cc3c2C1=O`, for which the Potency entry is “inactive”. With `Cc1nc2cnc3ccc(C#Cc4cccnc4)cc3c2n1-c1ccc(C(C)(C)C#N)cc1`, the Potency is 1.18 µM (active). With `Cn1cc(-c2[nH]c3cc(NC(=O)[C@H](N)C4CCCCC4)cc4c3c2C=NNC4=O)cn1`, the Potency was 14.8 µM (active). On to `Cc1cn(-c2cc(NC(=O)c3ccc(C)c(Nc4nccc(-c5cccnc5)n4)c3)cc(C(F)(F)F)c2)cn1`, for which the Potency entry was “inactive”.

`CS(=O)(=O)N1CCN(Cc2cc3nc(-c4cccc5[nH]ncc45)nc(N4CCOCC4)c3s2)CC1`: the Potency is 0.296 µM (active). `NC(=O)c1c(OCc2c(F)cc(Br)cc2F)nsc1NC(=O)NCCCCN1CCCC1`: the Potency is 5.26 µM (active). As to `O=C(C=Cc1cccnc1)NCCCCC1CCN(C(=O)c2ccccc2)CC1`, the Potency entry is “inactive”.

For the compound `C=CC(=O)Nc1cc2c(Nc3ccc(F)c(Cl)c3)ncnc2cc1OCCCN1CCOCC1`, the Potency was 23.5 µM (active).

On to `Cc1cnc(-c2cnc(NCCNc3ccc(C#N)cn3)nc2-c2ccc(Cl)cc2Cl)[nH]1`, for which the Potency entry was “inactive”. For the compound `CC(C)[C@H](C(=O)Nc1ccc(C(=O)NO)cc1)c1ccccc1`, the Potency was 3.72 µM (active). For `c1ccc2c(CCNc3ccc(Nc4ccncc4)cc3)c[nH]c2c1`, the Potency is 18.7 µM (active). As for `C[C@@H]1CN(CC(=O)Nc2ccc3c(c2)Cc2cccc(-c4cc(=O)cc(N5CCOCC5)o4)c2S3)C[C@H](C)O1`, the Potency entry was “inactive”. Consider `CC(C)=CCCC(C)=CCCC(C)=CCSc1ccccc1C(=O)O`, for which the Potency entry is “inactive”. For the compound `CN1CCC(CNc2ccc3ncc(-c4cccc(OC(F)(F)F)c4)n3n2)CC1`, the Potency was 20.9 µM (active). Consider `CC(C)c1ccc(Cn2ccc3c4c(N)nc(NC5CC5)nc4ccc32)cc1`, for which the Potency was 7.43 µM (active). For the compound `CCOc1cc2ncc(C#N)c(Nc3ccc(F)c(Cl)c3)c2cc1NC(=O)C=CCN(C)C`, the Potency is 0.209 µM (active).

Turning to `C=CC(=O)Nc1cc2c(Nc3ccc(F)c(Cl)c3)ncnc2cc1C#CC(C)(C)N1CCN(C)CC1`, the Potency is 13.2 µM (active).

Consider `CCCCc1nc2cc(C=CC(=O)NO)ccc2n1CCN(CC)CC`, for which the Potency was 2.96 µM (active). Regarding `O=C(NCCS(=O)(=O)c1ccc(C(F)(F)F)cn1)c1ccc(Cl)cc1`, the Potency entry was “inactive”. The result for `O=C(O)[C@H](Cc1c[nH]c2ccccc12)N1C(=O)c2ccccc2C1=O` reads “inactive”. As for `Fc1cc(-c2cccc3ncc(-c4cnn(C5CCNCC5)c4)nc23)cc(F)c1CN1CCOCC1`, the Potency is 23.5 µM (active). `COc1ccc2c(c1)CC[C@@H](CN(C)CC(=O)O)[C@H]2c1ccccc1`: the Potency result was “inactive”.

For `Cn1c(=O)n(-c2ccc(C(C)(C)C#N)cc2)c2c3cc(-c4cnc5ccccc5c4)ccc3ncc21`, the Potency was 0.0743 µM (active). The result for `CC1(C)OC2=C(C(=O)c3ccccc3C2=O)[C@H](NCc2ccccc2)[C@H]1O` reads 26.4 µM (active); that for `CC[C@@H]1C(=O)N(C)c2cnc(Nc3ccc(C(=O)NC4CCC(N5CCN(CC6CC6)CC5)CC4)cc3OC)nc2N1C(C)C` (stereo not given in full), 1.32 µM (active); that for `COc1cc(OC2CCN(C)CC2)ccc1Nc1ncc2c(n1)n(C1CCCC1)c(=O)n2C`, 16.6 µM (active). Consider `COC(=O)c1ccc2c(C(=Nc3ccc(N(C)C(=O)CN4CCN(C)CC4)cc3)c3ccccc3)c(O)[nH]c2c1`, for which the Potency was 18.7 µM (active).
